18 molecules from PubChem BioAssay AID651692 (Broad Institute, 2012) can be followed below.

Measured potencies and affinities stand elsewhere. Activity calls are given as the source filed them.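 Rule for the calls: active = fitted half-maximal concentration for loss of cell signal no higher than twice the top valid tested concentration; inconclusive = flat curve at 30 to 70% inhibition, or poor fit; inactive = flat within 30%, signal rise, or potency above limit.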

This assay can be described thus: MDA-MB-231 cell growth inhibition, dose response, cytotoxicity control for RAD54 inhibitor project, CellTiter-Glo luminescence, cherry-pick (AID 651692).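 Note: 0% = median of sample compound wells and -100% = staurosporine control wells; more negative values mean stronger loss of viable cell signal.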 The conditions noted are these: MDA-MB-231 viability, 24 h; series mostly up to 26 µM; activity change, negative = growth inhibition: at the top concentration. Background: In ATP-based viability assays light output follows the ATP content of the culture.
Take `CCN(CC)CCNC(=S)Nc1ccc2nc(N3CCN(CC)CC3)cc(C)c2c1`: the “activity change, negative = growth inhibition” value was -7.23% (inactive).

`NNC(=O)c1oc2nc(-c3cccs3)cc(-c3ccco3)c2c1N`: the “activity change, negative = growth inhibition” value is 1.61% (inactive).

In the case of `Cc1ccc2[nH]c(=O)c3cc(C(=O)NCCN4CCN(C)CC4)sc3c2c1`, the “activity change, negative = growth inhibition” value is -2.44% (inactive).

With `O=c1c2ccccc2oc2ccc(NCCCN3CCOCC3)cc12`, the “activity change, negative = growth inhibition” value was 9.85% (inactive).

Take `CCN(CC)CCCNC(=O)c1cc2c(-c3ccc(Cl)cc3)nn(C)c2s1`: the “activity change, negative = growth inhibition” value is -1.26% (inactive).

Take `CN(C)c1cc(NC(=O)CNC(C)(C)C)c2ccccc2n1`: the “activity change, negative = growth inhibition” value is -2.81% (inactive).

In the case of `COc1cccc(-c2cc(NC=O)c3ncc(-c4cccc(C(=O)NCCN(C)C)c4)n3c2)c1`, the “activity change, negative = growth inhibition” value was -5.61% (inactive).

`CCN(CC)CC(=O)Nc1cccc2c1C(=O)c1ccccc1C2=O`: the “activity change, negative = growth inhibition” value was 7.08% (inactive).

Turning to `Cc1ccc(-c2nc(NCCCO)c3ccccc3n2)cc1`, the “activity change, negative = growth inhibition” value is -3.38% (inactive).

For `Cc1nc2ccccc2c2oc(C(=O)N3CCC(N4CCCCC4)CC3)cc12`, the “activity change, negative = growth inhibition” value is 5.89% (inactive).

As for `Nc1cccc2nc3ccccc3cc12`, the “activity change, negative = growth inhibition” value is -12.2% (inactive).

As to `CCOC(=O)c1c(NC(C)=O)sc2c(O)c(CN3CCN(CC)CC3)ccc12`, the “activity change, negative = growth inhibition” value was 4.29% (inactive).

Regarding `COc1ccc(Cl)c2sc(N(CCN(C)C)C(=O)C3=COCCO3)nc12`, the “activity change, negative = growth inhibition” value is 3.13% (inactive).

`CN(C)CCN(C(=O)c1ccco1)c1nc2cc3c(cc2s1)OCCO3`: the “activity change, negative = growth inhibition” value was -3.18% (inactive).

Take `COc1ccc(Nc2nc(N3CCCCC3)nc3ccccc23)c(OC)c1`: the “activity change, negative = growth inhibition” value is -11.8% (inactive).

`CC(C)N1CCc2c(sc(NC(=O)c3ccc(C(=O)c4ccccc4)cc3)c2C(N)=O)C1`: the “activity change, negative = growth inhibition” value is -13.8% (inactive).

Turning to `CC(=O)Nc1sc2c(c1-c1nc3ccccc3s1)CN(C(C)C)CC2`, the “activity change, negative = growth inhibition” value was -13.2% [at 8 µM] (inactive).

In the case of `CCCN(CCC)CCCNC(=O)c1cc2c(-c3ccc(OC)c(OC)c3)nn(C)c2s1`, the “activity change, negative = growth inhibition” value is 6.76% (inactive).
